Assay outcomes as filed in PubChem BioAssay.
Rows were chosen to be rich in hits. Some 2.5% of all compounds tested hit in one or more screens of this group.
ABCB6 inh 2: blocks the human ABCB6 transporter; Q9NP58; K562-ABCB6 porphyrin accumulation, flow cytometry, 1 h; hits give low values; fluorescence ratio to DMSO, % at 10 µM; 360,000 tested, 0.19% active; AID 602162;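 active means fluorescence ratio to DMSO below 75%, the collection mean minus 3 SD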;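 further: signal is porphyrin accumulated inside mitochondria; 100% equals median channel fluorescence of DMSO control wells; lower ratio means ABCB6 inhibition with less porphyrin fluorescence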
Target sequence (Q9NP58 whole entry, looked up): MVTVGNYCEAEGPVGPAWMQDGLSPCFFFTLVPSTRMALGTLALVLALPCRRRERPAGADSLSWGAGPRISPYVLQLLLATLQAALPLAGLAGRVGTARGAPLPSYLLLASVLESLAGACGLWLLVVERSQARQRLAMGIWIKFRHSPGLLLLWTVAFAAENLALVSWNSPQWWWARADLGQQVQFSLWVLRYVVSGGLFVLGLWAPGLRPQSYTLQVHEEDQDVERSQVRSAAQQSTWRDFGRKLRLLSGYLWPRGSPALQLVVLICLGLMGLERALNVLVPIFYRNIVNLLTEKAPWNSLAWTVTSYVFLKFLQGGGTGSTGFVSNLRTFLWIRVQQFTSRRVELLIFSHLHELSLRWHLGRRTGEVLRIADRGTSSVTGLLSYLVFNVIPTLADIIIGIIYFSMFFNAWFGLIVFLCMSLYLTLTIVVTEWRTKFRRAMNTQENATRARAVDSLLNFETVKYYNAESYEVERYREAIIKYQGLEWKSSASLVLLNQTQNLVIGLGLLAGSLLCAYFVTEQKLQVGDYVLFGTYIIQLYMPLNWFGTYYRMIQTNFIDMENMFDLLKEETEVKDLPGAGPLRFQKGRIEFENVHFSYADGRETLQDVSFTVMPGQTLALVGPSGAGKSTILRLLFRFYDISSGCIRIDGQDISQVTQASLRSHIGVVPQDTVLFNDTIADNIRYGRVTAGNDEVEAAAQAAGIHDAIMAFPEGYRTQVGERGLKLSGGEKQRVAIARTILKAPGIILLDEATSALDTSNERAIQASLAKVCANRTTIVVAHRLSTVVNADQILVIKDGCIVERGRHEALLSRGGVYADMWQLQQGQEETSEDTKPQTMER
Exocytosis inh: blocks lytic granule exocytosis; inhibition, % at 10 µM; 360,000 tested, 0.66% active; TALL-104 LAMP-1 surface exposure, flow cytometry; cells stimulated with thapsigargin and PMA;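 active means inhibition above about 55%, limit read from the data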
rCAG binder: molecules binding r(CAG) RNA repeats; inhibition, % at 3 µM; 370,000 tested, 1.3% active; r(CAG) RNA repeat, TO-PRO-1 dye displacement fluorescence; AID 651821;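 active means inhibition above the plate cutoff, the mean of all test compounds on that plate plus 3 SD, cut at about 35% in these data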;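 further: 0% = DMSO alone and 100% = 100 µM mitoxantrone as full dye displacement; higher means more dye released from RNA so lower well fluorescence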
PG9 Ab binder: small molecules binding HIV-1 gp120 antibody PG9; TR-FRET gp120-PG9 antibody binding; inhibition, % at 6.7 µM; 360,000 tested, 0.43% active; AID 624416; in the data active means inhibition above about 8.5%
rCAG binder conf: r(CAG) RNA repeat binding, confirmation. shares compounds with rCAG binder. TO-PRO-1 dye displacement fluorescence. inhibition, % at 3 µM. 4,300 tested, 70% active;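 active means inhibition above a per-plate cutoff, the mean inhibition of sample wells plus 3 SD, cut at about 35% in these data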;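 further: loss of TO-PRO-1 fluorescence as compound displaces dye from 1x1 AA loop RNA; 0% = DMSO only wells and 100% = 100 µM mitoxantrone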
dCAG dye counter: disrupts DNA CAG TO-PRO-1 complex, flagging rCAG hits; AID 652068; 4,300 tested, 94% active; inhibition, % at 3 µM; d(CAG) DNA oligo TO-PRO-1 dye displacement, fluorescence; shares compounds with rCAG binder;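 active means inhibition above its plate's cutoff, the mean test-well inhibition plus 3 SD, cut at about 4.8% in these data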;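 further: 0% = DNA dye mix with DMSO and 100% = 100 µM mitoxantrone; hits displace the dye from DNA and so lower well fluorescence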
DNA CAG DR: counter-screen for rCAG binders: inhibitors of DNA CAG TO-PRO-1 complex; shares compounds with rCAG binder; DNA CAG/GTC duplex TO-PRO-1 dye displacement fluorescence; IC50, µM; 250 tested, 20% active; AID 686960; in the data active means IC50 below about 10 µM
Numbers without * were called inactive; i = inactive; · = no result shown.

SMILES	ABCB6 inh 2	Exocytosis inh	rCAG binder	PG9 Ab binder	rCAG binder conf	dCAG dye counter	others
O=C(O)c1sccc1Oc1ccc(NS(=O)(=O)c2ccccc2)cc1	106	-10	6	0	·	·
CC1(C)Cc2nc3[nH]c(=S)n(-c4ccccc4)c(=O)c3cc2CO1	96	-3	2	0	·	·
CCOC(=O)c1c(NC(=O)C2C3C=CC(C3)C2(C)C(=O)O)sc2c1CCCC2 (stereo unspecified)	93	-6	43*	2	46*	15*
O=C1C=C(O)c2c(O)cc(O)c(O)c2C1=O	101	-6	56*	-35	20	5.2*
COCCN1Cc2cc(C(=O)OC)c3c(c2C1=O)c1cc(F)ccc1n3C(=O)c1ccccc1	·	·	7	-1	·	·
CC12CCC(C(=O)N(CCCN3CCN(Cc4ccccc4)CC3)C1=O)C2(C)C (stereo unspecified)	100	2	-9	0	·	·
COc1cc(-c2c(C#N)c(=O)[nH]c3c2c(C)nn3-c2ccccc2)ccc1O	100	-1	36*	-1	30	6.3*
CCn1cc(/C=C(\NC(=O)c2ccc(OC)c(OC)c2)C(=O)NCCCN2CCOCC2)c2ccccc21	96	0	-3	-4	·	·
O=C(N/N=C/c1ccc(F)cc1)c1cc(-c2ccco2)nc2ccccc12	85	0	45*	-1	47*	30*
COc1ccccc1C(=O)OCCNC(=O)Cn1cnc2c1c(=O)n(C)c(=O)n2C	96	1	2	0	·	·
Cc1ccc(NC(=O)c2cc(=O)[nH]c3ccc(S(=O)(=O)N4CCOCC4)cc23)cc1	96	-1	5	-2	·	·
COc1cc(/C=C2\S/C(=N/S(=O)(=O)c3ccccc3)NC2=O)c([N+](=O)[O-])cc1OC	100	-3	77*	-2	73*	33*	DNA CAG DR=6.6*
N#CC(C#N)=C(Nc1ccc(F)cc1)SCc1cccc(Br)c1	91	10	47*	2	51*	16*	DNA CAG DR=>30
Cc1cc(OCc2nn[nH]n2)c2c(C)c(Cc3ccccc3)c(=O)oc2c1	102	3	50*	0	50*	13*
Cc1cc(C(=O)N/N=C/c2cc(Br)cc([N+](=O)[O-])c2O)c2ccccc2n1	98	4	49*	-1	58*	20*
Cc1ccc(OCCNC(=O)c2ccccc2SCC(=O)N2CCCC2)cc1	94	-5	-7	2	·	·
S=c1ncc2[nH]c(=S)[nH]c2[nH]1	97	13	·	·	·	·
O=C(c1ccc(CS(=O)c2ccc(F)cc2)o1)N1CCN(C2CCCCC2)CC1 (stereo unspecified)	99	0	-6	0	·	·
COc1cc(CN2C[C@@H](CO)O[C@@H](n3cnc4c(NC5CCCC5)ncnc43)C2)cc(OC)c1OC	92	1	0	-2	·	·
COc1ccc([C@@H]2CC=C(C(=O)O)[C@H](c3ccc(C(C)(C)C)cc3)N2S(=O)(=O)c2ccc(C)cc2)cc1OC	99	-10	67*	2	66*	28*
Cc1c(Cl)cccc1NC(=S)NC1CCN(C(C)C)CC1	101	25	-2	0	·	·
CCOC1=CC2=C(C(=O)C(Cl)=CC2=O)[C@@H]2CN(S(=O)(=O)c3ccc(C)cc3)[C@@H](c3ccccc3)[C@H]12	101	98*	73*	8	57*	21*
CCc1nnc(NS(=O)(=O)c2ccc(N=Cc3c(C)[nH]n(-c4ccc(Cl)cc4)c3=O)cc2)s1	103	8	49*	-2	84*	59*
COc1ccc(NC(=O)C2CCCN2S(=O)(=O)c2ccc3c(c2)C(C)(C)C(=O)N3C)cc1 (stereo unspecified)	93	-1	4	-1	·	·
CN(C)S(=O)(=O)c1cccc(COc2ccccc2C(=O)Nc2ccccc2)c1	91	3	2	0	·	·
SMILES	ABCB6 inh 2	Exocytosis inh	rCAG binder	PG9 Ab binder	rCAG binder conf	dCAG dye counter	others
Cc1ccc([C@H]2C(C(=O)O)=CC[C@@H](c3ccc(C(C)C)cc3)N2S(=O)(=O)c2ccc(C)cc2)cc1	101	1	88*	1	81*	48*
COc1cc(/C=N/NC(=O)Cc2nnc(NC(=O)c3ccccc3)s2)ccc1O	99	-11	38*	-2	15	7.5*
Cc1onc(-c2ccccc2Cl)c1C(=O)NCc1nnnn1-c1ccc(F)c(F)c1	99	-1	2	0	·	·
COc1ccccc1/C=C/C=N/n1c(-c2cc(-c3ccccc3)n[nH]2)n[nH]c1=S	101	3	44*	4	63*	25*
COc1ccc(-c2csc(NC(=O)Cc3cccc4ccccc34)c2C(=O)O)cc1	91	2	61*	-2	54*	17*
CCC(C)n1c(NC(=O)c2ccccc2)c(C#N)c2nc3ccccc3nc21 (stereo unspecified)	114	8	38*	1	68*	31*
Cc1ccc(S(=O)(=O)N2CCC(C(=O)OC(C)C(=O)NCc3ccccc3)CC2)cc1C (stereo unspecified)	89	5	0	-1	·	·
COC(=O)[C@]12C[C@H](CC(=O)NCCCCc3ccccc3)C(=O)N(Cc3ccccc3)C1=C[C@H](C(C)C)O[C@@H]2C1CC1	·	·	8	2	·	·
COc1ccc(-c2cc(NC(C)=O)c3ncc(-c4cccc(C(C)=O)c4)n3c2)cc1OC	86	6	11	-1	·	·
CCCOc1ccc2ccccc2c1/C=C1\SC(=O)NC1=O	95	6	53*	-2	44*	13*
COc1cc(/C=C2\C(=N)N3N=C(S(C)(=O)=O)SC3=NC2=O)ccc1OC(=O)c1ccco1	109	3	43*	-2	80*	48*
COc1ccc(N2C(=O)C3C(c4ccc(C(=O)O)cc4)NC(Cc4ccccc4)(C(=O)O)C3C2=O)c([N+](=O)[O-])c1 (stereo unspecified)	97	-2	37*	0	18	6.6*
Cc1ccccc1CNC(=O)c1csc([C@@H]2O[C@H](CO)[C@@H](O)[C@H]2O)n1	96	0	1	-1	·	·
CCNC(=O)C1CCCN(C(=O)c2ccccc2)CC1 (stereo unspecified)	94	-5	2	0	·	·
COc1cc2c(oc(=O)c3cc(C)cc(OC)c32)c2c(C3OC(C)C(O)C(C)(O)C3O)ccc(O)c12 (stereo unspecified)	105	30	52*	-4	13	6.9*
O=C(O)CN1C(=O)/C(=C\c2cc([N+](=O)[O-])ccc2OCc2ccccc2Cl)SC1=S	100	1	86*	-2	85*	54*
Cc1ccc(NS(=O)(=O)c2ccc(Cl)c(NC(=S)NC(=O)C3CCCCC3)c2)cc1Cl	95	16	45*	0	41*	17*
O=C(CN(C(=O)CCC(=O)Nc1nccs1)c1ccccc1F)NCc1ccccc1	87	1	-1	1	·	·
O=C(NC(=S)Nc1ccc(S(=O)(=O)Nc2nccs2)cc1)c1ccc(Br)o1	96	1	47*	-2	33	12*
COc1ccccc1-n1c(C)c(C(=O)O)c2cc(OC)c3ccccc3c21	101	13	41*	-1	26	5.6*
COC(=O)C1=C(O)/C(=C\c2ccc(CNS(=O)(=O)c3ccc(Cl)cc3)o2)N=C1C	98	3	37*	-6	42*	15*
O=C(CCCSc1ccccc1)Nc1nc(-c2ccco2)c(-c2ccco2)s1	95	42	74*	-4	22	14*
